# Reference: PMC7862700, “An all-to-all approach to the identification of sequence-specific readers for epigenetic DNA modifications on cytosine”
# How the values were obtained:
# Assay in all cases: DAPPL (digital affinity profiling via proximity ligation, sequencing); 10 mM Tris-HCl pH 7.5, 50 mM NaCl, 1 mM DTT, 4% glycerol, room temperature, 30 min; GST-TFs on glutathione beads, 16-mer random dsDNA library, 0.1% formaldehyde crosslink after washing; high values mean tight binding
# FLI1 = target: T1, FLI1 (Homo sapiens, UniProt Q01543 1-452); details: protein: recombinant; tags: N-terminal GST; dsDNA, one strand shown
# T1 sequence: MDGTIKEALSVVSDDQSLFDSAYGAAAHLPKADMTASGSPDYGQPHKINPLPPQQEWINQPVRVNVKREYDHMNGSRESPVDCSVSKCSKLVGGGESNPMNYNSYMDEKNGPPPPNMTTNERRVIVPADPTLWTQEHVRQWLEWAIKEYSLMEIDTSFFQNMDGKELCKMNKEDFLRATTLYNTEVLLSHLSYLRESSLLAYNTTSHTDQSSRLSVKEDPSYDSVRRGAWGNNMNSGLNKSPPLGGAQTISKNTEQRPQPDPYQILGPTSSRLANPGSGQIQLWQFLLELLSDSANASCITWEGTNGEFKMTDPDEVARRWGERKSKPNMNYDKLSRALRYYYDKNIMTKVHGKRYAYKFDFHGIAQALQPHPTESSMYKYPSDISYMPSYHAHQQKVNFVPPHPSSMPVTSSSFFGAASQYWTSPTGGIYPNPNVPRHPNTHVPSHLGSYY
# Summary of the method: (§1)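 GST fusions of human transcription factors were expressed in yeast and captured with glutathione beads. Once given DNA barcodes and pooled alongside a tag-only sample, they were incubated for 30 min at room temperature with 200 nmole of a random double-stranded 16-mer DNA library in Tris/NaCl/DTT/glycerol buffer, then washed, crosslinked (0.1% formaldehyde), proximity-ligated, PCR-amplified and sequenced on an Illumina NextSeq500. The binding signal of each hexamer is its read frequency for a factor divided by its frequency for the tag-only sample.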
# ELK1 = target: T2, ELK1 (Homo sapiens, UniProt P19419 1-428); details: protein: recombinant; tags: N-terminal GST; dsDNA, one strand shown
# T2 sequence: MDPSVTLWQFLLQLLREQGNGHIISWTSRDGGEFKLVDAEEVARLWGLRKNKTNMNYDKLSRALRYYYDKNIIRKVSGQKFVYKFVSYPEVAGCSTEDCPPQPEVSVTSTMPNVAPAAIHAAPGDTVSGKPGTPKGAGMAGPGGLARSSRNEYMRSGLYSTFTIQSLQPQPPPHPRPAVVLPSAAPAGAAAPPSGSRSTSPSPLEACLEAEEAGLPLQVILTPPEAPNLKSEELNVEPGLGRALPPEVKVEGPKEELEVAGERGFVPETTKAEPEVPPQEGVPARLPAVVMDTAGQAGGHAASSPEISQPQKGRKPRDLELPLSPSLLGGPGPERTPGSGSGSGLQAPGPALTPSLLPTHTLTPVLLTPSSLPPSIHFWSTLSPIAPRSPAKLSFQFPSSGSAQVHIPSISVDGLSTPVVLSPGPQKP
# Summary of the method: as §1
# GABPA = target: T3, GABPA (Homo sapiens, UniProt Q06546 1-454); details: protein: recombinant; tags: N-terminal GST; dsDNA, one strand shown
# T3 sequence: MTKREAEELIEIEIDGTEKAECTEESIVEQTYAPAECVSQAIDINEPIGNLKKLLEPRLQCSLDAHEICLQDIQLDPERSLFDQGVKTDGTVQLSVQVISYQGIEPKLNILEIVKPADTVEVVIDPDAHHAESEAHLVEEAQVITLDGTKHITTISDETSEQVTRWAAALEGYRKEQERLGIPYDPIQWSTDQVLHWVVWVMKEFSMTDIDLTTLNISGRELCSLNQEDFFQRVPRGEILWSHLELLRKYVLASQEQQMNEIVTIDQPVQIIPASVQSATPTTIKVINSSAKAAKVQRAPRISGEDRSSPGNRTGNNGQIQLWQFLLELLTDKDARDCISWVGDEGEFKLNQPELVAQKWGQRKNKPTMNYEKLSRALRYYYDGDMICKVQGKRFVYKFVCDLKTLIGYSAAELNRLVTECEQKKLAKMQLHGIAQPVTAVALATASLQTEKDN
# Summary of the method: as §1
# ERG = target: T4, ERG (Homo sapiens, UniProt P11308 1-479); details: protein: recombinant; tags: N-terminal GST; dsDNA, one strand shown
# T4 sequence: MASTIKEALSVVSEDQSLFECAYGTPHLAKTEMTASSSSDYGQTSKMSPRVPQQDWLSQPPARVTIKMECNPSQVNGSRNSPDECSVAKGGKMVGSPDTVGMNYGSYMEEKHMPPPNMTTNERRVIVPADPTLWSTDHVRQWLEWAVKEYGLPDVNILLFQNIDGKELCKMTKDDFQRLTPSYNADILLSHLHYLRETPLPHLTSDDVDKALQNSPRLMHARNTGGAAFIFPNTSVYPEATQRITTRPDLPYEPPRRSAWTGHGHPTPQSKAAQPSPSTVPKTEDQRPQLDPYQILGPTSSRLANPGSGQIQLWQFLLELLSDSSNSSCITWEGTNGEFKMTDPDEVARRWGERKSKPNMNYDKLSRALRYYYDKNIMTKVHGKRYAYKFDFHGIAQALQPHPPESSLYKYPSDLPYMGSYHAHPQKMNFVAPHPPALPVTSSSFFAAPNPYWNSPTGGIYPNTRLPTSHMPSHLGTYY
# Summary of the method: as §1
# ELF1 = ELF1 (Homo sapiens, UniProt P32519 1-619); details: protein: recombinant; tags: N-terminal GST; dsDNA, one strand shown
# Sequence of ELF1 (P32519 whole entry): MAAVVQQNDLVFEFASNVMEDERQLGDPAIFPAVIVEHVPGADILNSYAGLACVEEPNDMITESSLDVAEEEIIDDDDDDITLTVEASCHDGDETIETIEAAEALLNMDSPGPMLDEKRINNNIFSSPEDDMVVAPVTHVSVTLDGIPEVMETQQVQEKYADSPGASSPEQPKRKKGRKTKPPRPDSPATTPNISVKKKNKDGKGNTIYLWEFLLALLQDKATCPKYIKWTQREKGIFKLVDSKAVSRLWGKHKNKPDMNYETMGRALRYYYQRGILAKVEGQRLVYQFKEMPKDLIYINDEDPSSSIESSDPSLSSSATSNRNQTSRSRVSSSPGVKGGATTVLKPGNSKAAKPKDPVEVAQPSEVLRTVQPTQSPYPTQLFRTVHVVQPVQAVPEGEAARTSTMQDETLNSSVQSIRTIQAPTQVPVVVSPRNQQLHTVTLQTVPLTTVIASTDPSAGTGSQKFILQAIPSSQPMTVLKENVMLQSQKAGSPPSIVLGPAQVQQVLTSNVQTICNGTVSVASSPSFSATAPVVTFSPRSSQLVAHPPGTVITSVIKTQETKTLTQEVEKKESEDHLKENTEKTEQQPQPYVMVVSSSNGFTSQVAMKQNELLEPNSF
# Summary of the method: as §1
# EHF = target: T5, EHF (Homo sapiens, UniProt Q9NZC4 1-300); details: protein: recombinant; tags: N-terminal GST; dsDNA, one strand shown
# T5 sequence: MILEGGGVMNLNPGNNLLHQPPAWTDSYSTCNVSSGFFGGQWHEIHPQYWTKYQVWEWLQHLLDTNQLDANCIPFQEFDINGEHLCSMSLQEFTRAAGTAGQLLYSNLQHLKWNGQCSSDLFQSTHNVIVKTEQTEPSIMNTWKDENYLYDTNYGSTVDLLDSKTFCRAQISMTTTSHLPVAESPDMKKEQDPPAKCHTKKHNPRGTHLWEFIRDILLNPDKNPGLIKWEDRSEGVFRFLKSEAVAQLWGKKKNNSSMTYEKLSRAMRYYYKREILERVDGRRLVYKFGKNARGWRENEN
# Summary of the method: as §1
# SPI1 = SPI1 (Homo sapiens, UniProt P17947 1-270); details: protein: recombinant; tags: N-terminal GST; dsDNA, one strand shown
# Summary of the method: as §1
# SPIB = SPIB (Homo sapiens, UniProt Q01892 1-262); details: protein: recombinant; tags: N-terminal GST; dsDNA, one strand shown
# Sequence of SPIB (Q01892 whole entry): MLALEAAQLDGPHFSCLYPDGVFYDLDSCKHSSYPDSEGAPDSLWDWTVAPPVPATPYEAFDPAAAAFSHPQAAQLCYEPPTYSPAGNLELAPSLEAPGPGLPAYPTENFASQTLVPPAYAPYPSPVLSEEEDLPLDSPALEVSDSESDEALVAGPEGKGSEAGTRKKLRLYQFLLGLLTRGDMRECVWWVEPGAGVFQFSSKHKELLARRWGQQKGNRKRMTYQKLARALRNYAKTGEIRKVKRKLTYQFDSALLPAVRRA
# Summary of the method: as §1
# ELK3 = target: T6, ELK3 (Homo sapiens, UniProt P41970 1-407); details: protein: recombinant; tags: N-terminal GST; dsDNA, one strand shown
# T6 sequence: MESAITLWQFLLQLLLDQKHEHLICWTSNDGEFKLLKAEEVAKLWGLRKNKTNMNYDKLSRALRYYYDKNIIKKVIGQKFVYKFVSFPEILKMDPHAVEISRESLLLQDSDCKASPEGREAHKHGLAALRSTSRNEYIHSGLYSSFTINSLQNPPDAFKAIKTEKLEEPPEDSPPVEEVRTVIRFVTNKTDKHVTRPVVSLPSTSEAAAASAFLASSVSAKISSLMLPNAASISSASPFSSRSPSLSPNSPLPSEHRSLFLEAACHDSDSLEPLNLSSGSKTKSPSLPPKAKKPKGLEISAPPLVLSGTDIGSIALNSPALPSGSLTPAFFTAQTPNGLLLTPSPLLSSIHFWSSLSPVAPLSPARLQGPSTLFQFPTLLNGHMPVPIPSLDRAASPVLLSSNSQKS
# Summary of the method: as §1
# FEV = target: T7, FEV (Homo sapiens, UniProt Q99581 1-238); details: protein: recombinant; tags: N-terminal GST; dsDNA, one strand shown
# T7 sequence: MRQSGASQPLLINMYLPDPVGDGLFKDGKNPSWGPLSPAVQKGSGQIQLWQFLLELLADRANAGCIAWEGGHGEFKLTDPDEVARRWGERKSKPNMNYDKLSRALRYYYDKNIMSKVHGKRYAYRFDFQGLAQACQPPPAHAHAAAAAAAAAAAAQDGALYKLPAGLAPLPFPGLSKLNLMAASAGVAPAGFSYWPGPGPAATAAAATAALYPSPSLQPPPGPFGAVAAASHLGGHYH
# Summary of the method: as §1
# ETV5 = ETV5 (Homo sapiens, UniProt P41161 1-510); details: protein: recombinant; tags: N-terminal GST; dsDNA, one strand shown
# Sequence of ETV5 (P41161 whole entry): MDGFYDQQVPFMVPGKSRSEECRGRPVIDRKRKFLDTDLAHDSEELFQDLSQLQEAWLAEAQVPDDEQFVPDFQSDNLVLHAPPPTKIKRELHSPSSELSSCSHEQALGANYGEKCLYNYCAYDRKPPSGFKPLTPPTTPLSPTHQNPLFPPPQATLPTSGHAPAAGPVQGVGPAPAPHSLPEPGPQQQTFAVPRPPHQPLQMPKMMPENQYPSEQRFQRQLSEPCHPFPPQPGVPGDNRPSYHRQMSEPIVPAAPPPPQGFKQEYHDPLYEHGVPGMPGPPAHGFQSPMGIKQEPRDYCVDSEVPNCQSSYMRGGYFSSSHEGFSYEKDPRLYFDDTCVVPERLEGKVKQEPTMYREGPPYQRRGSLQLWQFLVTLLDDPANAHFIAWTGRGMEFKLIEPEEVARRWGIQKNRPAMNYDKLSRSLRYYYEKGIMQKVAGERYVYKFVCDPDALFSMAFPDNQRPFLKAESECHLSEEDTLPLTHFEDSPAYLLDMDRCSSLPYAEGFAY
# Summary of the method: as §1
# HSF1 = HSF1 (Homo sapiens, UniProt Q00613 1-529); details: protein: recombinant; tags: N-terminal GST; chain copies: 3; dsDNA, one strand shown
# Sequence of HSF1 (Q00613 whole entry): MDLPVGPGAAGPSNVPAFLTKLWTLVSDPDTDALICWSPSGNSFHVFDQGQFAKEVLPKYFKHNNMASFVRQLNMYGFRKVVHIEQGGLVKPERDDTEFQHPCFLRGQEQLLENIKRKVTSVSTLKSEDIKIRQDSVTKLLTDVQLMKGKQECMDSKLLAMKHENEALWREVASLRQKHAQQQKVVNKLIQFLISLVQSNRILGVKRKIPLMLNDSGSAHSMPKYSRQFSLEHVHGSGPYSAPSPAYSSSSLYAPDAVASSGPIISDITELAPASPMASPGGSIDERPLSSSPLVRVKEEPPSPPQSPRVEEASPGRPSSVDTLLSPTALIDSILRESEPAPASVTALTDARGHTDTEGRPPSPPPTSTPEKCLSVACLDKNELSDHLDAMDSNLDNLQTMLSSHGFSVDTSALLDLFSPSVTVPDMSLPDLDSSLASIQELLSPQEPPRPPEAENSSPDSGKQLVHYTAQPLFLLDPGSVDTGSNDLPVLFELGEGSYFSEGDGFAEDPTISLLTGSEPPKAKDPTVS
# Summary of the method: as §1
# SPIC = target: T8, SPIC (Homo sapiens, UniProt Q8N5J4 1-248); details: protein: recombinant; tags: N-terminal GST; dsDNA, one strand shown
# T8 sequence: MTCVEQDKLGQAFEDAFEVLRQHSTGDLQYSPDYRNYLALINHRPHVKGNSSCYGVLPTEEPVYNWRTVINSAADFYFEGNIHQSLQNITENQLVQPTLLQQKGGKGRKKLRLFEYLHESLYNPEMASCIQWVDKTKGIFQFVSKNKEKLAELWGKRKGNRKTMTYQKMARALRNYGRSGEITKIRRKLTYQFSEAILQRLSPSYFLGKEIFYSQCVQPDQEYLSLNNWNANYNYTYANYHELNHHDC
# Summary of the method: as §1
# ELF4 = ELF4 (Homo sapiens, UniProt Q99607 1-663); details: protein: recombinant; tags: N-terminal GST; dsDNA, one strand shown
# Sequence of ELF4 (Q99607 whole entry): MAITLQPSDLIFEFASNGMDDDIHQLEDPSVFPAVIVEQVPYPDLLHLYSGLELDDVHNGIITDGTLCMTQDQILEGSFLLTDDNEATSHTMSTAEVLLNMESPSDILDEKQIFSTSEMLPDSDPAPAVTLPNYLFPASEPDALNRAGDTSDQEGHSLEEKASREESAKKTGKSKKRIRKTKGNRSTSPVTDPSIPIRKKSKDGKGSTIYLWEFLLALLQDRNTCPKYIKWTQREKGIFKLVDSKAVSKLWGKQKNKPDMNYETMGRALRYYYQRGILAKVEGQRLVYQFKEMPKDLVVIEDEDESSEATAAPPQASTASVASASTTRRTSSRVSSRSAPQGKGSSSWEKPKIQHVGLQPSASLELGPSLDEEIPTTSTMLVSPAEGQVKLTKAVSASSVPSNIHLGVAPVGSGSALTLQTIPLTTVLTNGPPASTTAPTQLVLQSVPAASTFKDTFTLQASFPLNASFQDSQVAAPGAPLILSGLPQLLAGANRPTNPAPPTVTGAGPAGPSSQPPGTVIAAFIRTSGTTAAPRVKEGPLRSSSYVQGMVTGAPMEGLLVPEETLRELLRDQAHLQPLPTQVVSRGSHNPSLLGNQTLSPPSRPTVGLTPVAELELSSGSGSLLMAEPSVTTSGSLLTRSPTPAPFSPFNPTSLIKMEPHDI
# Summary of the method: as §1
# ELK4 = target: T9, ELK4 (Homo sapiens, UniProt P28324-2 1-405); details: protein: recombinant; tags: N-terminal GST; dsDNA, one strand shown
# T9 sequence: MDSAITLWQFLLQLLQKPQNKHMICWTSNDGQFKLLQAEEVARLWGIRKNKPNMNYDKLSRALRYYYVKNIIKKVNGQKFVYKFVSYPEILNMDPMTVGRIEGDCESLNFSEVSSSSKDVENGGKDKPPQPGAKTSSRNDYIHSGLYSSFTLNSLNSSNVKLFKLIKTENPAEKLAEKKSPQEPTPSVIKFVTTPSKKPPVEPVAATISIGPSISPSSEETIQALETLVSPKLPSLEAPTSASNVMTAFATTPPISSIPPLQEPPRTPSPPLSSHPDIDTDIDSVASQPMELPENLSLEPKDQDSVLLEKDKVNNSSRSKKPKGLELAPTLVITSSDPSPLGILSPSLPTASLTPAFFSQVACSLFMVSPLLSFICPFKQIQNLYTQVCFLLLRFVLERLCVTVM
# Summary of the method: as §1
# ETV2 = target: T10, ETV2 (Homo sapiens, UniProt O00321 1-342); details: protein: recombinant; tags: N-terminal GST; dsDNA, one strand shown
# T10 sequence: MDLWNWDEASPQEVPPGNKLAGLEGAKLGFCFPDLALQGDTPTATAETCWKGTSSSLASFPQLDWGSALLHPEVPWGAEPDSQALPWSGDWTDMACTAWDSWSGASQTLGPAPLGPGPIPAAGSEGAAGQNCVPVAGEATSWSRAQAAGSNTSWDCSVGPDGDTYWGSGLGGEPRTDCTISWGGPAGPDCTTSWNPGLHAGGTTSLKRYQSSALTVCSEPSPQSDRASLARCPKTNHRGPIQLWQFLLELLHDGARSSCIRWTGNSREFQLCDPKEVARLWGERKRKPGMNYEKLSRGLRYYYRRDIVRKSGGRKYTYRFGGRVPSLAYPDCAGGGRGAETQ
# Summary of the method: as §1
# ELF3 = target: T11, ELF3 (Homo sapiens, UniProt P78545 1-371); details: protein: recombinant; tags: N-terminal GST; dsDNA, one strand shown
# T11 sequence: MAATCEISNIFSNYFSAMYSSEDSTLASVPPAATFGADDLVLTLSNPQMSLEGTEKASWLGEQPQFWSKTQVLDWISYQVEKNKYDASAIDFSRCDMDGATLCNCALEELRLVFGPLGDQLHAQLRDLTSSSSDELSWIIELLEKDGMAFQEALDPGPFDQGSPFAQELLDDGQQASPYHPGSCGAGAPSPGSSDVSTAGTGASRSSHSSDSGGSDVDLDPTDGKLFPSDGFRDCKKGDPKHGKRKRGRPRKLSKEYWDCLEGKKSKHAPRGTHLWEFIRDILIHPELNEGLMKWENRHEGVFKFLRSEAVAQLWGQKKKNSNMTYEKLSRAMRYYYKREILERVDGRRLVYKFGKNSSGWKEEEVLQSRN
# Summary of the method: as §1
# CRX = CRX (Homo sapiens, UniProt O43186 1-299); details: protein: recombinant; tags: N-terminal GST; dsDNA, one strand shown
# Sequence of CRX (O43186 whole entry): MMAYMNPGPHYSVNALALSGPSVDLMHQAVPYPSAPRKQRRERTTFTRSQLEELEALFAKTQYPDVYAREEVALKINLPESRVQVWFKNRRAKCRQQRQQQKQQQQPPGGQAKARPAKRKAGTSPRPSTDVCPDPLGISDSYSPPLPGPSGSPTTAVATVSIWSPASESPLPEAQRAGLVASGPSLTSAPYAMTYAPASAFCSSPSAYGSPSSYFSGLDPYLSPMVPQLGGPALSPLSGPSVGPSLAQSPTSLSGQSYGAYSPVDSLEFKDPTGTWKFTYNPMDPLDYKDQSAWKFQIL
# Summary of the method: as §1
# ETV1 = ETV1 (Homo sapiens, UniProt P50549 1-477); details: protein: recombinant; tags: N-terminal GST; dsDNA, one strand shown
# Sequence of ETV1 (P50549 whole entry): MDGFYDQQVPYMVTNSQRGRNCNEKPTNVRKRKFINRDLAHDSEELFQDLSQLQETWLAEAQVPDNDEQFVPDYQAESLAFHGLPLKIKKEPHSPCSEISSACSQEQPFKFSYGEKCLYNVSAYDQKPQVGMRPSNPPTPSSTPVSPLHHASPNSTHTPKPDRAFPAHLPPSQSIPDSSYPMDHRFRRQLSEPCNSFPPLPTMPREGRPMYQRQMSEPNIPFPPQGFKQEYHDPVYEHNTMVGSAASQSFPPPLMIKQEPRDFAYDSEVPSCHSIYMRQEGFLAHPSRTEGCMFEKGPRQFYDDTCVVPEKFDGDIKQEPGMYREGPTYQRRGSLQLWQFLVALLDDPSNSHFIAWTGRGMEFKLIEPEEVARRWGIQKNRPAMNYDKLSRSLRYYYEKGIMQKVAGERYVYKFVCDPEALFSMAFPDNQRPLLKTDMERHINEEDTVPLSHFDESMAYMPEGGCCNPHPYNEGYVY
# Summary of the method: as §1
sequence,measurement,setting,value
CTCCCT,binding signal,FLI1,"1.61 fold enrichment (6-mer frequency, TF over GST control)"
same,binding signal,ELK1,"1.43 fold enrichment (6-mer frequency, TF over GST control)"
same,binding signal,GABPA,"1.54 fold enrichment (6-mer frequency, TF over GST control)"
same,binding signal,ERG,"1.62 fold enrichment (6-mer frequency, TF over GST control)"
same,binding signal,ELF1,"1.68 fold enrichment (6-mer frequency, TF over GST control)"
same,binding signal,EHF,"1.52 fold enrichment (6-mer frequency, TF over GST control)"
same,binding signal,SPI1,"1.49 fold enrichment (6-mer frequency, TF over GST control)"
same,binding signal,SPIB,"1.66 fold enrichment (6-mer frequency, TF over GST control)"
same,binding signal,ELK3,"1.5 fold enrichment (6-mer frequency, TF over GST control)"
same,binding signal,FEV,"1.44 fold enrichment (6-mer frequency, TF over GST control)"
same,binding signal,ETV5,"1.73 fold enrichment (6-mer frequency, TF over GST control)"
same,binding signal,HSF1,"1.32 fold enrichment (6-mer frequency, TF over GST control)"
same,binding signal,SPIC,"1.38 fold enrichment (6-mer frequency, TF over GST control)"
same,binding signal,ELF4,"1.59 fold enrichment (6-mer frequency, TF over GST control)"
same,binding signal,ELK4,"1.41 fold enrichment (6-mer frequency, TF over GST control)"
same,binding signal,ETV2,"1.51 fold enrichment (6-mer frequency, TF over GST control)"
same,binding signal,ELF3,"1.48 fold enrichment (6-mer frequency, TF over GST control)"
same,binding signal,CRX,"1.36 fold enrichment (6-mer frequency, TF over GST control)"
same,binding signal,ETV1,"1.44 fold enrichment (6-mer frequency, TF over GST control)"
